Screens deposited in PubChem BioAssay by several laboratories.
Most compounds without a hit are left out; they make up all but 1% or so of the library.
BioA inh: inhibitors of Mycobacterium tuberculosis BioA enzyme. purified M. tuberculosis BioA enzyme, plate reader. inhibition, % at 9.99 µM. 0.096% of 360,000 active. AID 602481; in the data active = inhibition above about 40%
MazF activator: activators of E. coli MazEF toxin-antitoxin RNase | P0AE70 | FAM/BHQ RNA-DNA oligo cleavage fluorescence, 5 h | activation, % at 20 µM | 0.32% of 350,000 active; in the data active = activation above about 50%
TcdB GH inh: blocks C. difficile toxin B glycohydrolase activity; AID 652162; TcdB glycohydrolase enzymatic assay, plate reader; inhibition, % at 9.99 µM; 0.24% of 350,000 active; in the data active = inhibition above about 10%
Target sequence (P18177 whole entry, looked up): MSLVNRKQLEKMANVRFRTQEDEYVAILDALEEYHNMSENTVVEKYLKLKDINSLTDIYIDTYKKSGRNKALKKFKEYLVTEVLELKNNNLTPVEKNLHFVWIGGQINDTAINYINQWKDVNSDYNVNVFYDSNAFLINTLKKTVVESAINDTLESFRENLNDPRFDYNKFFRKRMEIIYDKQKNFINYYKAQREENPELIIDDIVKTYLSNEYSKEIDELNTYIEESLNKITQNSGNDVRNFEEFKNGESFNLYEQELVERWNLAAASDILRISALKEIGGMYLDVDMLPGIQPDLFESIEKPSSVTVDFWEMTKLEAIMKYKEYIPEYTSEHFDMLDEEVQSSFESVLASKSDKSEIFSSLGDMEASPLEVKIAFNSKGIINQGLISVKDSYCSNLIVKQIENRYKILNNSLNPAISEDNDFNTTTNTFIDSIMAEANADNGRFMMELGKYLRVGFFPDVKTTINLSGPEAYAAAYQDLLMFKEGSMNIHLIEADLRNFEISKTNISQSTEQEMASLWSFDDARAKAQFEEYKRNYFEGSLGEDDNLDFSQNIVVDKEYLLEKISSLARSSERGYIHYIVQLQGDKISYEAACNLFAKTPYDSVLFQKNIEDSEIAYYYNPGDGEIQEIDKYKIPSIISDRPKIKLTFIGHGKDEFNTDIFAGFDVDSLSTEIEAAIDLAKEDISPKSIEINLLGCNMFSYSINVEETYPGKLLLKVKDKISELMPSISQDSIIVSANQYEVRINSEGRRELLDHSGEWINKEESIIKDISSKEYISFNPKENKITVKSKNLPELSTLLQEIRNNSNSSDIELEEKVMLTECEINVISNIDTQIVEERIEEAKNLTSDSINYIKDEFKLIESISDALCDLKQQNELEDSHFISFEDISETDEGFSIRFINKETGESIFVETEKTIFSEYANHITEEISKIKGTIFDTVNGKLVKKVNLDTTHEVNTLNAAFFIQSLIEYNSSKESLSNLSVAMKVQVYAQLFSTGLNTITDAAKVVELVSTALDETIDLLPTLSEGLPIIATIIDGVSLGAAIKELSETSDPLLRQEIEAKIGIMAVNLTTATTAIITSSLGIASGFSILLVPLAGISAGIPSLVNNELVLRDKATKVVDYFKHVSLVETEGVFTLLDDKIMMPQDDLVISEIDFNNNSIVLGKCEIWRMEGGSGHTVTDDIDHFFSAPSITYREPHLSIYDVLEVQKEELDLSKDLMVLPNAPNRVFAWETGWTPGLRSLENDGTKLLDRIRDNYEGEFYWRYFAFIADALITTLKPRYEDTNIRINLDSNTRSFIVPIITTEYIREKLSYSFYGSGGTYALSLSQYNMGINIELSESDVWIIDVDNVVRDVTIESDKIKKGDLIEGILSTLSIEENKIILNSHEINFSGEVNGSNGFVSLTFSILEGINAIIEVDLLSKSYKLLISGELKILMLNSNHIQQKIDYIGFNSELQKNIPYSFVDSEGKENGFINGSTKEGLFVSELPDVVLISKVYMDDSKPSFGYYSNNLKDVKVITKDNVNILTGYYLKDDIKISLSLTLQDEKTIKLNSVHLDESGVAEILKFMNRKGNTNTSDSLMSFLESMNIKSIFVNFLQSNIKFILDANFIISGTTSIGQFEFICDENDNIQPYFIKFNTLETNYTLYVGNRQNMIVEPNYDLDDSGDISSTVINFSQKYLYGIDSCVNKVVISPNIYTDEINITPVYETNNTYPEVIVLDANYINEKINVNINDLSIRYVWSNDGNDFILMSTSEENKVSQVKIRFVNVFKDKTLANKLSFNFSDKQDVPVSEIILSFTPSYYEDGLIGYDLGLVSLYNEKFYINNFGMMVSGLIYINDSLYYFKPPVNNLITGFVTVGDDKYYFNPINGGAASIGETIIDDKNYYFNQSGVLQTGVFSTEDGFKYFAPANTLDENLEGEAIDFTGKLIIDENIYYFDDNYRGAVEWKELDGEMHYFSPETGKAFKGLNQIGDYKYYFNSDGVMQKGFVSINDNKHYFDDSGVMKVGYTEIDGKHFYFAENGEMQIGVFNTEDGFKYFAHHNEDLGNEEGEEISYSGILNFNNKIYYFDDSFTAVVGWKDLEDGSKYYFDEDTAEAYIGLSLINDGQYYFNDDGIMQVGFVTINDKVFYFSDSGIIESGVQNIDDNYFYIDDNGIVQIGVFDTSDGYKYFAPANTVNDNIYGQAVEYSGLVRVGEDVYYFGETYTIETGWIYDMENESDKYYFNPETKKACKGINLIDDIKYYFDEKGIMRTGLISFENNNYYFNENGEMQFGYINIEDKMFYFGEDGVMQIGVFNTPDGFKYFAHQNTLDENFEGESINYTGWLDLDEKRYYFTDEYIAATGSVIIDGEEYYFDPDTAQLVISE
VHR inh abs: blocks human VHR1 dual specificity phosphatase; P51452; recombinant VHR phosphatase, pNPP absorbance; inhibition, % at 13.3 µM; 0.52% of 290,000 active; in the data active = inhibition above about 50%
FadD28 FP inh: blocks FadD28 binding to the bisubstrate probe; fluorescence polarization; inhibition, % at 12.5 µM; 0.22% of 360,000 active; AID 588549; in the data active = inhibition above about 8.5%, passing the limit was not always enough
Y pestis TopoI: Y. pestis Topo-I inhibition via cleavage products; Y. pestis Topo-I cleavage product accumulation, plate reader; activity, % at 10 µM; 0.064% of 360,000 active; AID 504884; in the data active = activity above about 50%, passing the limit was not always enough
Hits are given with their value.

CCc1ccc(OCc2n[nH]c(=S)n2C(C)CCCC(C)C)cc1 (stereo not given) was read as MazF activator inactive, TcdB GH inh inactive, VHR inh abs inactive, FadD28 FP inh inactive and Y pestis TopoI 63.
Screening CCN(c1ccc(NC(=O)CSc2ccc3c(c2)OCCO3)cc1)C(C)C returned BioA inh inactive, MazF activator inactive, TcdB GH inh inactive, FadD28 FP inh 47.2 and Y pestis TopoI inactive.
CC(C)NC(=O)N1[C@@H](CO)[C@@H](c2ccccc2)C12CN(C(=O)CN(C)C)C2 was read as TcdB GH inh inactive.
`O=C(C[C@H]1CC[C@H](NC(=O)c2cccc(F)c2)[C@H](CO)O1)NCCN1CCCC1` gave BioA inh inactive and TcdB GH inh inactive.
O=C(Nc1ccc2ccccc2c1)c1cccnc1 was read as BioA inh inactive, MazF activator inactive, VHR inh abs inactive, FadD28 FP inh inactive and Y pestis TopoI inactive.
Screening C[C@H](CO)N1C[C@H](C)[C@H](CN(C)C(=O)Nc2ccc3c(c2)OCO3)Oc2ccc(NC(=O)Cn3cnnn3)cc2CC1=O returned BioA inh inactive and TcdB GH inh inactive.
For CN(C)S(=O)(=O)c1ccc(NC(=O)/C=C/c2ccccc2Cl)cc1 the results were MazF activator inactive, VHR inh abs inactive, FadD28 FP inh inactive and Y pestis TopoI inactive.
`Cc1nn(CC(=O)NCC(C)c2ccccc2)c(=O)c2cc3occc3n12` (stereo not given) gave BioA inh inactive, MazF activator inactive, TcdB GH inh inactive, VHR inh abs inactive, FadD28 FP inh inactive and Y pestis TopoI inactive.
For C[C@H](CO)N1C[C@H](C)[C@H](CN(C)CC2CC2)Oc2ncc(C#CC3(O)CCCC3)cc2C1=O the results were TcdB GH inh inactive.
`O=C(CN1C(=O)NC2(CCCc3ccccc32)C1=O)c1ccc(Br)cc1` (stereo not given) gave BioA inh inactive, MazF activator inactive, TcdB GH inh inactive, FadD28 FP inh 17 and Y pestis TopoI inactive.
Screening C[C@H](CO)N1C[C@H](C)[C@H](CN(C)S(=O)(=O)c2ccccc2)Oc2ncc(C#Cc3ccc(C(F)(F)F)cc3)cc2C1=O returned BioA inh inactive and TcdB GH inh inactive.
`COc1ccc(-n2c(Cn3c(=O)sc4ccccc43)nnc2SCC(=O)N2CCCC2)cc1` gave BioA inh inactive, MazF activator inactive, TcdB GH inh inactive, VHR inh abs 50, FadD28 FP inh inactive and Y pestis TopoI inactive.
Screening COc1ccnc2c1c(=O)n(Cc1c(F)cccc1Cl)c(=O)n2C returned BioA inh inactive, MazF activator inactive, TcdB GH inh inactive, VHR inh abs 50.4, FadD28 FP inh inactive and Y pestis TopoI inactive.
Screening CC(C(=O)N1CCCc2c1c(=O)oc1ccc(O)cc21)N1CCc2ccccc2C1 (stereo not given) returned BioA inh inactive, MazF activator inactive, VHR inh abs 56, FadD28 FP inh inactive and Y pestis TopoI inactive.
Screening CCCNC(=O)Nc1ccc2c(c1)OC[C@@H](C)N(C(=O)CC)C[C@@H](C)[C@@H](OC)CN(C)C2=O returned BioA inh inactive and TcdB GH inh inactive.
O=[N+]([O-])c1ccc(NN=Cc2cccc3ccccc23)nc1 was read as BioA inh inactive, MazF activator 122.9, TcdB GH inh inactive, FadD28 FP inh inactive and Y pestis TopoI inactive.
For CCC(C)C(=O)Nc1nc(C)c(-c2csc(Nc3cc(OC)ccc3OC)n2)s1 (stereo not given) the results were BioA inh inactive, MazF activator inactive, TcdB GH inh inactive, VHR inh abs 51, FadD28 FP inh inactive and Y pestis TopoI inactive.
For CO[C@H]1CN(C)C(=O)c2ccc(NC(=O)c3ccccc3F)cc2OC[C@@H](C)N(C(C)=O)C[C@@H]1C the results were BioA inh inactive and TcdB GH inh inactive.
Cc1cc(=O)n(Cc2ccc(OC(C)C)cc2)c(=S)[nH]1 was read as BioA inh inactive, MazF activator inactive, TcdB GH inh inactive, VHR inh abs 52.5, FadD28 FP inh inactive and Y pestis TopoI inactive.
For CCC(CC)NC(=O)CCc1nc2ccccc2c(=O)[nH]1 the results were BioA inh inactive, MazF activator inactive, VHR inh abs 51.4, FadD28 FP inh inactive and Y pestis TopoI inactive.
Screening CC(C)(C)c1ccc(NC(=S)NCc2cccs2)cc1 returned MazF activator inactive, VHR inh abs inactive, FadD28 FP inh 42 and Y pestis TopoI inactive.
For CN1c2ccc(Br)cc2[C@@H]2[C@@H](CCN2C(=O)Nc2ccccc2F)[C@@H]1CO the results were BioA inh inactive and TcdB GH inh inactive.
CC(=O)Nc1ccc(OC(=O)N(C)C)cc1 was read as MazF activator inactive, VHR inh abs inactive, FadD28 FP inh inactive and Y pestis TopoI inactive.
O=C(N[C@H]1CC[C@@H](CC(=O)N2CCOCC2)O[C@@H]1CO)c1ccccn1 was read as BioA inh inactive and TcdB GH inh inactive.
NS(=O)(=O)c1ccc(CCNC(=O)CSc2ccc(Cl)cc2)cc1 was read as BioA inh inactive, MazF activator inactive, VHR inh abs inactive, FadD28 FP inh inactive and Y pestis TopoI inactive.
COCC(=O)N1[C@H](C(=O)N2CCCCC2)[C@@H](CO)[C@@H]2Cn3c(ccc(C4=CCCC4)c3=O)[C@@H]21 was read as BioA inh inactive and TcdB GH inh inactive.
Screening CC(=O)Oc1ccc(/C=N/NC(=O)CCSc2ccccc2)cc1 returned BioA inh inactive, MazF activator inactive, TcdB GH inh 10.7, VHR inh abs inactive, FadD28 FP inh inactive and Y pestis TopoI inactive.
For COc1cccc(C#Cc2ccc3c(c2)[C@H]2[C@H](CCN2C(C)=O)[C@H](CO)N3)c1 the results were TcdB GH inh inactive.
`COC1OC(COC(=O)c2ccccc2)C(OC(=O)c2ccccc2)C1OC(=O)c1ccccc1` (stereo not given) gave BioA inh inactive, MazF activator inactive, TcdB GH inh inactive, FadD28 FP inh inactive and Y pestis TopoI inactive.
`Cc1cc(C)n(/N=C/c2ccc(C(C)C)cc2)c(=O)c1C#N` gave MazF activator inactive, TcdB GH inh inactive, VHR inh abs 51, FadD28 FP inh inactive and Y pestis TopoI inactive.
`O=C(C1=C[C@H](c2ccccc2)C[C@H](OCc2ccc(CO)cc2)O1)N1CCCC1` gave TcdB GH inh inactive.
Screening COc1ccc2c(COC(=O)CNC(=O)C34CC5CC(CC(C5)C3)C4)cc(=O)oc2c1 returned BioA inh inactive, MazF activator inactive, TcdB GH inh inactive, VHR inh abs 51, FadD28 FP inh inactive and Y pestis TopoI inactive.
Screening O=C(c1cccnc1)N1CCc2ccccc2C1 returned BioA inh inactive, MazF activator inactive, VHR inh abs 51, FadD28 FP inh inactive and Y pestis TopoI inactive.
`Cc1ccc(NCc2nnc(SCC(=O)c3ccc4c(c3)OCCO4)o2)c(C)c1` gave BioA inh inactive, MazF activator 52, TcdB GH inh inactive, VHR inh abs inactive, FadD28 FP inh inactive and Y pestis TopoI inactive.
For C=CCc1ccc(O)c(-c2ccc(O)c(CC=C)c2)c1 the results were BioA inh inactive, MazF activator inactive, TcdB GH inh 11, VHR inh abs inactive, FadD28 FP inh inactive and Y pestis TopoI inactive.
